RecA splice inh: Mtb RecA intein splicing inhibitors, primary screen, biochemical, fluorescence, HTS; Protein RecA (Mycobacterium tuberculosis (strain ATCC 25618 / H37Rv)), P9WHJ3; cell-free RecA intein splicing; inhibition, % (no concentration beside the values); hit rate 0.75% among 290,000; AID 2221, 2009; in the data active = inhibition above about 30%;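 also: 0% = vehicle wells and 100% = reference inhibitor control wells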
Target sequence (P9WHJ3 whole entry, looked up, canonical isoform): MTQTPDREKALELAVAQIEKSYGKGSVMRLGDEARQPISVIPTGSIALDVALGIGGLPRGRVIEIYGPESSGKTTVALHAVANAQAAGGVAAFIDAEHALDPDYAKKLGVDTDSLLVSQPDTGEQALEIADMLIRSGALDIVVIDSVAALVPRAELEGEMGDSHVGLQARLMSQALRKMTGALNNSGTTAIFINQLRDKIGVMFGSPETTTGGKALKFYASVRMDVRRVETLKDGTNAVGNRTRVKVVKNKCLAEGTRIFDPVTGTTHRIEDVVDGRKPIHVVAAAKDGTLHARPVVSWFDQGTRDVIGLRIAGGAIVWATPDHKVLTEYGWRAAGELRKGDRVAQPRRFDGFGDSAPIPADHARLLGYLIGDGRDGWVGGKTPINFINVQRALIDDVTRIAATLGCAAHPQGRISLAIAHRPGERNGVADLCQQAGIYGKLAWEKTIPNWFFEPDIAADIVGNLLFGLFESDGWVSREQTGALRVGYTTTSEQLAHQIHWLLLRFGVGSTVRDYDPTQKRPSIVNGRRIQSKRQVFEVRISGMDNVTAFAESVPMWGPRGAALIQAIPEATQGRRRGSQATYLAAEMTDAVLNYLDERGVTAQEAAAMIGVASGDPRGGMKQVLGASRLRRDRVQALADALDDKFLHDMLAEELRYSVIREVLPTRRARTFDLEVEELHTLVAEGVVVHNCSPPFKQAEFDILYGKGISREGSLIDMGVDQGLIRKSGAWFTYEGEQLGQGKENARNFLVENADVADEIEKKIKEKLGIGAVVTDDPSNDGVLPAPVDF
Mtb UGM inh: M. tuberculosis UGM enzyme inhibitors, primary screen, biochemical, fluorescence polarization, single point; UDP-galactopyranose mutase (Mycobacterium tuberculosis (strain ATCC 25618 / H37Rv)), …; purified UGM, fluorescence polarization probe displacement; AID 504406, 2011; hit rate 0.06% among 320,000; inhibition, % at 10 µM; in the data active = inhibition above about 10%, passing the limit was not always enough
Rv3671c protease: Rv3671c serine protease inhibitors, primary screen, biochemical, fluorescence polarization, M. tuberculosis H37Rv; AID 2606, 2010; P9WHR9; hit rate 0.048% among 320,000; inhibition, % at 5.96 µM; in the data active = inhibition above about 38%;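 also: extracellular domain of Rv3671c used as enzyme; 0% = enzyme with DMSO and 100% = no enzyme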
Mtb betalactam: beta-lactam sensitization of Mtb H37Rv, H37Rv; hit rate 0.27% among 330,000; inhibition, % at 25 µM; M. tuberculosis H37Rv growth with meropenem, percent inhibition; call rule not given here;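 also: growth measured after seven days incubation then overnight dye step; 0% = bacteria only wells and 100% = bacteria with antibiotic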
SSB-PriA inh: inhibitors of Klebsiella pneumoniae PriA binding to SSB C-terminal tail, primary screen, biochemical, AlphaScreen; AlphaScreen SSBct-PriA binding, biotinylated peptide; inhibition, % at 33 µM; hit rate 0.6% among 430,000; AID 1272365, 2023; in the data active = inhibition mostly above about 37%, no sharp cut-off; inactive = mostly below about 20%;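 also: plate controls were negative control peptide for no effect and reference peptide for full effect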
* = called active by the depositor; i = inactive; · = no result shown; + = active, no number; ! = not active in a repeat. Most compounds without a hit are left out; they make up all but 1.1% or so of the library.

SMILES	RecA splice inh	Mtb UGM inh	Rv3671c protease	Mtb betalactam	SSB-PriA inh
COc1ccc(N(C(C)C(=O)N2CCCC2)S(C)(=O)=O)cc1 (stereo unspecified)	1	-1	-3	2	-21
CN(C)c1ccc(/C=C/c2cc[n+](C)c3ccccc23)cc1	·	·	·	·	19
COc1cc2cnc(-c3ccccc3)c(-c3cccc(C(F)(F)F)c3)c2cc1OC	·	0	-14	99	45*
COc1ccc(NC(=S)NCc2ccc3c(c2)cc(C)n3C)cc1	0	-1	8	0	75*
COc1ccc(S(=O)(=O)C2CCN(C(=O)c3cccc(C(F)(F)F)c3)CC2)cc1	·	·	·	·	0
Cn1nnnc1Sc1ncnc2scc(-c3ccc(Br)cc3)c12	·	5	-7	99	13
Cc1ccc(-n2c(Cc3cccs3)nnc2SCC(=O)Nc2ccc3c(c2)OCO3)cc1	·	·	·	·	62*
N#Cc1ccccc1NC(=O)CCCS(=O)(=O)c1ccc(F)cc1	·	·	·	·	-19
Cc1ccccc1NC(=S)NCc1ccc2c(c1)cc(C)n2C	-1	-1	-6	-4	36
O=c1c(Cl)c(Cl)cnn1Cc1ccc(F)cc1	35*	0	4	97	-33
COC(=O)C1=C(c2ccccc2OCc2ccccc2)C[C@@H]2CC[C@H]1N2C(=O)NCc1ccc(Cl)cc1	·	-1	-21	-3	-23
CCOc1ccccc1NC(=O)CSc1nnc(-c2cccc(OC)c2)n1-n1cccc1	·	·	·	·	-4
CNC(=S)NNC(=O)c1ccccn1	·	·	·	·	152*
CCOC(=O)c1ccc(S(=O)(=O)N2CCN(CCn3nc(-c4ccccc4)ccc3=O)CC2)cc1	·	·	·	·	3
COCC(=O)N1CCCc2ccc(NC(=O)Cc3ccsc3)cc21	·	·	·	·	35*
Cc1cc(NC(=O)C2CCCN(c3ccc(=O)n(C)n3)C2)no1 (stereo unspecified)	·	·	·	·	-4
O=C(NC(c1ccccc1)c1ccccc1)N(Cc1cnc2ccccn12)c1ccccc1	·	·	·	·	44*
CCC(=O)Nc1ccc(SCC(=O)OCc2ccccc2)nn1	·	·	·	·	7
COc1ccccc1CNc1ccc(CNc2ncn[nH]2)cc1	-6	-1	-9	2	7
CC(=NNc1nc(C)cc(C)n1)c1ccc(Br)cc1	·	·	·	·	-6
CSc1nnc(C(C)(C)C)c(=O)n1N=Cc1c(O)ccc2ccccc12	·	·	·	·	4
CCN(CC)c1ccc2c(-c3ccc(S(=O)(=O)O)cc3S(=O)(=O)[O-])c3ccc(=[N+](CC)CC)cc-3oc2c1	1	93*	+	-20	-3
O=[N+]([O-])c1ccccc1S(=O)(=O)NCC(c1cccc2ccccc12)N1CCOCC1 (stereo unspecified)	·	·	·	·	37*
C[C@@H](C(=O)Nc1nc(-c2ccccn2)cs1)N1C(=O)C2CCCCC2C1=O (stereo partly specified)	-1	1	-7	75	81*
COc1ccc(NC(=O)c2ccc3c(c2)OCO3)cc1	·	-1	-5	-7	-12
SMILES	RecA splice inh	Mtb UGM inh	Rv3671c protease	Mtb betalactam	SSB-PriA inh
O=C(Nc1nc(-c2ccc(Cl)cc2Cl)cs1)c1ccc2c(c1)OCCO2	·	·	·	·	-11
Cn1cccc1C(CNS(=O)(=O)c1cccs1)N1CCc2ccccc2C1 (stereo unspecified)	·	·	·	·	23
Nc1nc2c(s1)CCc1ccccc1-2	18	0	-5	5	56*!
CC(/C=C1\SC(=S)N(NC(=O)c2cccc(O)c2)C1=O)=C\c1ccccc1	31*	-3	-42	58	17
O=C(NC1CCN(C(=O)Nc2cccc(F)c2)CC1)c1ccco1	-2	-1	-6	-5	58*
O=C(NCCCc1ccccc1)N1CCN(C[C@H](O)c2ccco2)CC1	·	·	·	·	-8
Cc1nn(-c2ccccc2)c(C)c1C=Nn1c(-c2ccncc2)n[nH]c1=S	·	·	·	·	-6
CCOC(=O)c1cc(NC(=O)C2C3C=CC(O3)C2C(=O)O)cc(C(=O)OCC)c1 (stereo unspecified)	-2	0	-1	2	-5
COc1ccccc1NC(=O)COc1ccc(C=NNC(=O)CSCc2ccc(Cl)cc2)cc1	·	·	·	·	-8
Cc1ccsc1C(=O)Nc1nnc(-c2ccco2)o1	3	1	0	89	50*
Cn1nc(C(=O)Nc2cc(Cl)ccc2N2CCCC2)c2ccccc2c1=O	·	17*	-13	3	27
CCc1ccc(C2NC(=S)NC3=C2C(=O)N(c2ccccc2OC)C(c2ccc(CC)cc2)N3)cc1 (stereo unspecified)	11	-2	8	7	8
COc1ccc(C2C(C(=O)c3cccs3)=C(O)C(=O)N2c2nncs2)cc1 (stereo unspecified)	6	13*	0	-3	-16
COc1ccc(C(=O)N2c3ccccc3C=CC2C#N)cc1 (stereo unspecified)	6	1	6	0	-14
CCOc1ccccc1NC(=O)Cc1csc(SCC(=O)Nc2cccc(NC(C)=O)c2)n1	·	·	·	·	19
COc1cc(/C=C2\CC/C(=C\c3cc(OC)c(OC)c(OC)c3)C2=O)cc(OC)c1OC	-2	0	-19	84	1
Cc1noc(C)c1C(=O)N1CCN(c2ccc(-c3noc(C(C)C)n3)cn2)CC1	·	·	·	·	14
CCNc1nc2c(c(=O)n(C)c(=O)n2C)n1Cc1ccc(Cl)cc1	-2	-4	9	-4	0
Nc1nc2c(s1)-c1cccc3cccc-2c13	·	·	·	·	66*
COc1ccc(-n2ccnc2SCC(=O)Nc2cc(C)ccc2C)c(OC)c1	·	·	·	·	39*
COC(=O)C1=CN(c2cccc(C)c2)C=C(C(=O)OC)C1c1cc(OC)c(O)c([N+](=O)[O-])c1	10	0	0	6	53*
Cc1ccc(CSc2nc(CC(=O)Nc3ccc4c(c3)OCCO4)cs2)cc1	·	·	·	·	-5
CC(=O)C(=NNc1ccccc1[N+](=O)[O-])N1CCCc2ccccc21	·	·	·	·	56*
COc1ccccc1-c1nc(C#N)c(N2CCN(Cc3ccccc3)CC2)o1	7	0	-7	15	41*
CCOc1ccccc1NC(=O)CSc1nccn1-c1ccc(C(=O)NCc2cccs2)cc1	·	·	·	·	40*
COCC(=O)N1CCCc2ccc(NS(=O)(=O)CC34CCC(CC3=O)C4(C)C)cc21 (stereo unspecified)	·	·	·	·	36*
O=C(c1c(F)cccc1Cl)N1CCN(c2ccc3nnc(C4CC4)n3n2)CC1	·	·	·	·	-17
Fc1ccccc1-c1nc(-c2ccccc2)no1	1	1	-2	0	-73
O=C(NC1CCCCC1)c1cccc2c1C(=O)c1ccc(N3CCC(Cc4ccccc4)CC3)cc1S2(=O)=O	·	19*	-23	1	8

Bioassay records (PubChem BioAssay)
